Results published in ChEMBL document CHEMBL3988442, “University of Dundee, Small-Polar-MMV Screening Library” (2021).
In all, about 38,000 compounds went through this assay and about 1,200 (3.2%) showed an effect of 50% or more. The median lay at about -58%. The entries come from a sample that favours strong results as a whole.

Each compound was assayed on Plasmodium falciparum (assay: Calibr Malaria Delayed Death Assay SOP). Conditions: concentration 4.99e-06 (unit not given; other assays of the set use mol/L).
Type: functional, organism-based
Parameters: scale not given: in the data most compounds retested in dose-response had high values
In the case of `Cc1nccn1-c1ccc(C(C)NCCC(C)C)cc1` (stereo not drawn), the “Percent Effect” value is reported as 48.4%.
In the case of `CN(C)c1cc(CNC(=O)c2n[nH]c(=O)c3ccccc23)ccn1`, the “Percent Effect” value is reported as -121.9%.
`N#CCCCS(=O)(=O)NC1(c2cccc(Cl)c2)CC1` was tested, and the “Percent Effect” value was -108.7%.
With `CC1CCN(CCCNC(=O)c2ccc(N(C)S(C)(=O)=O)cc2Cl)CC1` the “Percent Effect” value was -35.22%.
`CN1C(=O)C[C@H]2[C@H]1CCN2Cc1cccc(C#N)c1.O=C(O)C(F)(F)F` was tested, and the “Percent Effect” value was -78.57%.
With `O=C(Nc1cccc(OCc2ccc(F)cc2)c1)C1COCCO1` (stereo not drawn) the “Percent Effect” value was -50.82%.
For `O=C(COc1coc(CN2CCCC2)cc1=O)Nc1cc(Cl)ccc1Cl`, the “Percent Effect” value was 79.74%.
`CC(C)(C)C(=O)NCCNCc1ccc(Cl)c2cccnc12` was tested, and the “Percent Effect” value was 76.99%.
For `Cc1cnn(Cc2ccc(NC(=O)N3CCCC3)cc2)c1`, the “Percent Effect” value was -108.6%.
With `CC(=O)N1CCCC(C(=O)NCCc2csc(-c3ccncc3)n2)C1` (stereo not drawn) the “Percent Effect” value was -77.87%.
In the case of `O=C(O)C(F)(F)F.O=C(c1c[nH]cn1)N1CCC(F)(F)C2(CCN(c3ncccn3)C2)C1` (stereo not drawn), the “Percent Effect” value is reported as -29.78%.
For `CCC(c1ccc(F)cc1)N1CCn2c(CO)nnc2C1` (stereo not drawn), the “Percent Effect” value was -61.64%.
`CNC(=O)CC1CC2(CCNCC2)c2cc(F)ccc21` (stereo not drawn) was tested, and the “Percent Effect” value was -118.7%.
With `CC(C)c1n[nH]c(C2CN(C(=O)c3cc(C(N)=O)cs3)CCO2)n1` (stereo not drawn) the “Percent Effect” value was -7.804%.
`CN(Cc1nc2ccsc2c(=O)[nH]1)C[C@@H]1CCCN2CCCC[C@H]12` was tested, and the “Percent Effect” value was -24.21%.
`CCC(Nc1nc(C)nc2onc(C)c12)c1cccs1` (stereo not drawn) was tested, and the “Percent Effect” value was 19.14%.
In the case of `CC(=O)Nc1ccn(Cc2ccccc2)n1`, the “Percent Effect” value is reported as -105.1%.
In the case of `CN(Cc1ccccc1)c1ncccc1CNC1CCCC1`, the “Percent Effect” value is reported as 65.38%.
With `CC(=O)Nc1cccc(CN2CCCC2C(=O)Nc2nccs2)c1` (stereo not drawn) the “Percent Effect” value was -76.05%.
With `COCCc1noc(CN2CC(Cc3ccccc3)CC2=O)n1` (stereo not drawn) the “Percent Effect” value was -62.6%.
In the case of `Cc1n[nH]c(C)c1CNCC(O)c1ccc(F)c(F)c1` (stereo not drawn), the “Percent Effect” value is reported as 14.72%.
`CC(NCc1cnc(N2CCOCC2)nc1)c1ccc(Cl)s1.Cl` (stereo not drawn) was tested, and the “Percent Effect” value was -27.68%.
With `COCC(=O)Nc1ccnn1-c1ccc(Cl)cc1` the “Percent Effect” value was 67.79%.
With `Cc1ccccc1N1CCN(CCS(=O)(=O)c2ccc(Br)cc2)CC1` the “Percent Effect” value was -132.7%.
In the case of `COCCCOc1ccc(C(=O)N(C)Cc2cccc(O)c2)cn1`, the “Percent Effect” value is reported as -93.61%.
For `CC1CCCCN1CCNC(=O)c1ccn(-c2ccc(F)cc2)n1` (stereo not drawn), the “Percent Effect” value was 33.02%.
`Cc1ccoc1C(=O)N1Cc2c(CN3CCCCC3)nn(C)c2C1.O=CO` was tested, and the “Percent Effect” value was -35.59%.
For `CC(C)(C)n1cc(C2=CCN(CCN3CCCCCC3)CC2)cn1`, the “Percent Effect” value was 70.18%.
With `Cc1cc(C[C@@H]2CCC[C@H]2NCc2cccc(F)c2F)on1.O=C(O)CC(O)(CC(=O)O)C(=O)O` the “Percent Effect” value was -66.07%.
For `C1=C(CNC2CCc3ncnn3C2)COc2ccccc21` (stereo not drawn), the “Percent Effect” value was -78.33%.
`CC(C)CC(C)NCc1cccnc1N1CCN(c2ccccn2)CC1` (stereo not drawn) was tested, and the “Percent Effect” value was 55.01%.
`CCc1ccccc1OCCN(C)C(=O)CN1CCCC1` was tested, and the “Percent Effect” value was 75.23%.
`N#Cc1cccnc1OC1CCN(S(=O)(=O)c2ccc(F)c(Cl)c2)CC1` was tested, and the “Percent Effect” value was -120.1%.
With `Cc1c(C)n(CC(O)CN2CCN(CCO)CC2)c2c(Cl)cccc12.Cl` (stereo not drawn) the “Percent Effect” value was 88.07%.
`COc1cccc(CC2CCCN2CC(N)=O)c1` (stereo not drawn) was tested, and the “Percent Effect” value was -61.65%.
`Cc1ccc(C(C)(O)CNC(=O)CCn2ccnc2C(C)C)o1` (stereo not drawn) was tested, and the “Percent Effect” value was -68.59%.
In the case of `COc1ccccc1CNC(=O)N1CCN(Cc2cc(C)on2)CC1`, the “Percent Effect” value is reported as -4.63%.
For `CN(C)[C@@H]1CO[C@H](CNC(=O)Nc2ccccc2)[C@H]1O`, the “Percent Effect” value was -62.35%.
For `Cc1nn(C)c2c(=O)n(CC(=O)NCCN3CCCCCC3)ccc12`, the “Percent Effect” value was 8.921%.
In the case of `Cc1nc(CN2CCCC23CCN(c2nc4ccccc4s2)CC3)co1`, the “Percent Effect” value is reported as 8.403%.
In the case of `CC(C)(C)n1cc(C2=CCN(CCc3ccccn3)CC2)cn1`, the “Percent Effect” value is reported as 43.76%.
For `COc1ccccc1C1(CNCc2cccc(C#N)c2)CCOCC1`, the “Percent Effect” value was 66.05%.
With `CO[C@H]1CN(C(C)C)C[C@@H]1NC(=O)Nc1ccc2oc(C)cc2c1` the “Percent Effect” value was -10.12%.
`OCC1(O)CCN(Cc2ccc(C3CCCCO3)o2)CC1` (stereo not drawn) was tested, and the “Percent Effect” value was -16.13%.
`CN(C)CCNCC1CCOC(C)(C)C1` (stereo not drawn) was tested, and the “Percent Effect” value was -38.44%.
With `Cc1ccc(CNc2cc3c(cc2Cl)NC(=O)CO3)cc1C` the “Percent Effect” value was -53.48%.
In the case of `CN1CC(C(=O)N2CCN(c3cccc(Cl)c3)C(=O)C2)NC1=O` (stereo not drawn), the “Percent Effect” value is reported as -61.36%.
`CNC(=O)C(C)S(=O)(=O)Cc1csc(-c2cccs2)n1` (stereo not drawn) was tested, and the “Percent Effect” value was -44.96%.
With `Cc1ccc(C)c(-n2ccc3nc(N4CCCC4)ncc3c2=O)c1` the “Percent Effect” value was -31.4%.
`COc1ccccc1N1CCC(CNC(=O)CN2CSCC2=O)C1` (stereo not drawn) was tested, and the “Percent Effect” value was -74.71%.
With `c1ccc(C(OCCNC2CCc3ncnn3C2)c2ccccc2)cc1` (stereo not drawn) the “Percent Effect” value was 43.54%.
For `O=C(CC1CCCO1)NCCCC(=O)Nc1ccc(Cl)cc1` (stereo not drawn), the “Percent Effect” value was -29.37%.
With `Clc1ccc(C2(NCc3noc(C4CC4)n3)CCOCC2)cc1` the “Percent Effect” value was -1.957%.
For `Cc1n[nH]c(C)c1NC(=O)Nc1cccnc1N1CCCC1`, the “Percent Effect” value was -5.845%.
`CC(O)CN1CCC(CN(C)CC(=O)NC(C)C)CC1` (stereo not drawn) was tested, and the “Percent Effect” value was -132.6%.
`Cc1cc(C)c(CNCC(O)c2ccc(F)c(F)c2)c(C)c1.Cl` (stereo not drawn) was tested, and the “Percent Effect” value was 92.75%.
With `CN1CCCC1CCn1ccnc1-c1ccc2ccccc2n1` (stereo not drawn) the “Percent Effect” value was 54.89%.
In the case of `CC(C)c1nc(CN(C)CC2CCN(CCO)CC2)no1`, the “Percent Effect” value is reported as -37.31%.
In the case of `Cc1ccnc(NC(=O)CCNC(=O)c2ccccc2Cl)c1`, the “Percent Effect” value is reported as -154.4%.
`Cc1ccc(CN2Cc3nccn3CC(Cn3cccn3)C2)s1.O=C(O)C(F)(F)F` (stereo not drawn) was tested, and the “Percent Effect” value was -33.05%.
With `Cc1c(Cl)cccc1S(=O)(=O)NCC(O)c1cccn1C` (stereo not drawn) the “Percent Effect” value was -3.502%.
With `CCc1nc(CC2CN(c3ncnc4sc(C)c(C)c34)CCO2)no1` (stereo not drawn) the “Percent Effect” value was -116.3%.
For `CCn1cc(CN2CCCN(C3Cc4ccccc4C3)CC2)cn1`, the “Percent Effect” value was 8.565%.
For `CC(C)(C)c1nc(CNC2CCCN(c3cccnn3)C2)no1` (stereo not drawn), the “Percent Effect” value was 82.54%.
In the case of `O=C(c1cc(Br)ccc1Cl)N1CCN(Cc2ccco2)CC1`, the “Percent Effect” value is reported as -2.5%.
In the case of `Cc1ccc(CNCc2c[nH]nc2C(C)(C)C)c(OC2CCOC2)c1` (stereo not drawn), the “Percent Effect” value is reported as 54.5%.
With `CN(C)c1nc(N2CCCC2)nc2c1CCN(Cc1nccn1C)CC2.O=C(O)C(F)(F)F` the “Percent Effect” value was 3.003%.
For `Cc1cc(N(C)CCN(C)C2CCCC2)n2nc(C)cc2n1`, the “Percent Effect” value was 53.42%.
`O=C(NCc1ccccc1CN1CCOCC1)c1ccc(Br)cc1F` was tested, and the “Percent Effect” value was -44.16%.
`CN1CCC2(CC1)C(=O)N(C)c1ccc(F)cc12.Cl` was tested, and the “Percent Effect” value was -104.9%.
With `CCC(C)C(=O)N(CC(=O)OC)c1cccc(C)n1` (stereo not drawn) the “Percent Effect” value was -66.48%.
`O=C(NCc1ccon1)N1CCC(n2ccc(C(F)(F)F)n2)CC1` was tested, and the “Percent Effect” value was -25.88%.
`COc1ccc2c(ccn2CCC(=O)N[C@H](C(=O)O)C(C)C)c1` was tested, and the “Percent Effect” value was -46.34%.
